Measurements taken from publication PMC4336329 (PLoS ONE, 2015).
Hit rate of the full screen: of about 310,000 compounds, about 14,000 (4.5%) showed an effect of 50% or more. The effect is printed as a negative number. Shown is part of a subset that was picked to be rich in strong results.

biological target: human ether-à-go-go-related gene (hERG) potassium channel (human, UniProt Q12809); experiment: primary screen, population patch clamp on CHO cells stably expressing hERG; higher = less effect of the substance
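Also: peak tail current of the secondary pulse compared with the same well before compound.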

human ether-à-go-go-related gene (hERG) potassium channel, sequence (Q12809 whole entry, looked up): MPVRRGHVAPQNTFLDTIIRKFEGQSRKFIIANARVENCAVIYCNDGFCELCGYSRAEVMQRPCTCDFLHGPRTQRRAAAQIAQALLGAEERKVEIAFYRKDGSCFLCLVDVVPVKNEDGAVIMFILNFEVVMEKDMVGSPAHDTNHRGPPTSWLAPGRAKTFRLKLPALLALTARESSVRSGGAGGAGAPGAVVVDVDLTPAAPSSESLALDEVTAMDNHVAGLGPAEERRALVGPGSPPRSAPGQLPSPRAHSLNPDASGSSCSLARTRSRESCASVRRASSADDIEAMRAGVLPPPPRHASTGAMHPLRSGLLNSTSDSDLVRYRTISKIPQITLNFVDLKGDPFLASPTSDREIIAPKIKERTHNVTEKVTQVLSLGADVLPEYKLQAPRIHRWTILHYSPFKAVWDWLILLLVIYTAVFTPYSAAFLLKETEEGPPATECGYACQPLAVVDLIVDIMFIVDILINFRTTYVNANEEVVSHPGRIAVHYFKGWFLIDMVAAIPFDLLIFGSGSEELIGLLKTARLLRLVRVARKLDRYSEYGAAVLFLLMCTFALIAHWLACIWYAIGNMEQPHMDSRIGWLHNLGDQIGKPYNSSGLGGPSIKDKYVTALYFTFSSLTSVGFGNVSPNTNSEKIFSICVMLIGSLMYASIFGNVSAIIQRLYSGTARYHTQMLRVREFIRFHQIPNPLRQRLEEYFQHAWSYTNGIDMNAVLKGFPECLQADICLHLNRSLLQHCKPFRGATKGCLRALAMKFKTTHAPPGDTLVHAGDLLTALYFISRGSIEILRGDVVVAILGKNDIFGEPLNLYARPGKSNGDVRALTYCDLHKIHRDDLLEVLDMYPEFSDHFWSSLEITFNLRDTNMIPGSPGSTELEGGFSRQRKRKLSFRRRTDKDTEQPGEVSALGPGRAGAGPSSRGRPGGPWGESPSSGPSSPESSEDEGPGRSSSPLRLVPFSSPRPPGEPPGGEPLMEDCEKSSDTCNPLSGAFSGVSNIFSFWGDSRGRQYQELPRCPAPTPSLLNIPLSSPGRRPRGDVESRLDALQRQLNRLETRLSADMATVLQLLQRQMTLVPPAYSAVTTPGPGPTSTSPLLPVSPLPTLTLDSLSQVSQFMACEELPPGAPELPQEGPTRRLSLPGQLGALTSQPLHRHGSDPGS

Structure (SMILES)	hERG current change (%, negative = inhibition) at 10uM
COc1ccc(OC)c(C2CC(=O)N3CN(c4ccccc4)CSC3=C2C#N)c1 (centres unmarked)	9.38%
COc1ccc(F)cc1CN1CCN(CC(=O)N2CCc3ccccc32)CC1	-48.1%
CCCn1c(=O)c(C(=O)Nc2ncccc2O)c(O)c2ccccc21	11.1%
O=C(Cn1cnc([N+](=O)[O-])n1)NC1CC1	7.02%
COc1ccc(-c2nsc3c(N4CCN(C(=O)c5ccco5)CC4)ncnc23)cc1	10.9%
O=C(Nc1c2c(nc3ccccc13)CCCC2)c1ccccc1Cl	17.2%
Cc1ccc2[nH]c(=O)c(CN(CCO)C(=O)N(C)C)cc2c1	5.5%
Cc1ccc(CN2CCN(CC(=O)NC(C)CCc3ccccc3)C2=O)cc1 (centres unmarked)	-20.6%
COc1cccc(-c2nn(-c3ccc(C)cc3)cc2C(=O)N2CCN(C3CCS(=O)(=O)C3)CC2)c1 (centres unmarked)	-57%
C/C(=N\NS(=O)(=O)c1ccc(C)c([N+](=O)[O-])c1)c1cc2ccccc2o1	-9.98%
O=C(CN1CCN(c2ccccc2O)CC1)NC(c1ccccc1)c1ccccc1	-22.7%
Cc1cc(C(=O)NCC(=O)OCC(=O)NCC2CCCO2)ccc1[N+](=O)[O-] (centres unmarked)	15.3%
COc1ccc(CCC(=O)N2CCN(c3ccc([N+](=O)[O-])cc3)CC2)cc1OC	-81.5%
CCOc1ccc(C2=Nn3c(nnc3-c3ccccc3OC)SC2)cc1	-63.4%
N#Cc1ccc(CN2CCN(C(=O)Cn3nc(C(N)=O)c4ccccc4c3=O)CC2)cc1	-70%
CCc1ccc2c(c1)C(c1ccc([N+](=O)[O-])cc1)=NNC(c1ccc(F)cc1)=N2	-7.54%
CCOC(=O)C1CCN(C2CCN(C(=O)c3oc4c(C)c(C)ccc4c3C)CC2)CC1	-69.3%
O=C(CCC(=O)c1ccc(F)cc1)Nc1cccc(C(F)(F)F)c1	7.22%
CCOC(=O)c1ccc(NC(=O)c2nn(CC)cc2Br)cc1	5.3%

Structure (SMILES)	hERG current change (%, negative = inhibition) at 10uM
Cc1nc(SCC(=O)N2CC(=O)Nc3ccccc32)c2c(C)c(C)sc2n1	-5.65%
COc1cc(C(=S)N2CCOCC2)cc(OC)c1OC(=O)c1ccc([N+](=O)[O-])cc1[N+](=O)[O-]	-4.69%
C/C(=N\NC(=O)Cn1nc(C)c([N+](=O)[O-])c1C)c1ccco1	26%
COCCCN1CN(S(=O)(=O)c2ccc(Cl)cc2)c2nc3ccccc3nc21	-32.7%
COc1ccccc1C(=O)NC(=O)COC(=O)C1CC1C (centres unmarked)	-3.4%
C=CCNc1nc(N2CCCC2)nc2ccccc12	-78.3%
COc1ccc(C(c2nnnn2CCc2ccccc2)N2CCN(C3CCCC3)CC2)cc1OC.Cl (centres unmarked)	-64.3%
O=C(CSc1ccc2nnc(-c3cccnc3)n2n1)Nc1ccccc1	-17.8%
C=CCN(c1ccc(C(=O)NCCc2ccccc2)cc1)S(C)(=O)=O	-6.23%
CN(C)CCCN(C(=O)c1ccco1)c1nc2ccc(Cl)cc2s1.Cl	-73.4%
CC(N)C12CC3CC(CC(C3)C1)C2.Cl (centres unmarked)	14.1%
COc1ccc(-c2nn(-c3ccccc3)cc2/C=C2/SC(=S)N(Cc3ccco3)C2=O)c(C)c1	8.73%
O=C(CSc1nc(-c2cccs2)nc2ccccc12)NC1CCS(=O)(=O)C1 (centres unmarked)	6.45%
O=C(C[n+]1ccn(CCCNP2(=O)C=C(c3ccccc3)OC(c3ccccc3)=C2)c1)c1ccccc1.[Br-]	-22.8%
Cc1cccn2c(=O)c3cc(C(=O)NCCN4CCOCC4)n(C)c3nc12	-3.18%
CC(C)CCNC(=O)CCc1nnc2n(CCCOC(C)C)c(=O)c3ccccc3n12	-26.7%
CN1CCN(C(=S)NCCc2ccccc2)CC1.O=C(O)C(=O)O	-14.5%
NS(=O)(=O)c1ccc(CCNC(=O)C2CCN(S(=O)(=O)c3cnc[nH]3)CC2)cc1	-2.97%
CC1CCN(c2nc(-c3cccnc3)nc3scc(-c4ccccc4)c23)CC1	15.4%

Structure (SMILES)	hERG current change (%, negative = inhibition) at 10uM
O=C(CN(C(=O)c1ccccc1Cl)N1C(=O)C2C3C=CC(C3)C2C1=O)c1cccs1 (centres unmarked)	7.25%
CC(O)[C@@H](C(=O)N1CCNCC1)n1cc(CCCCN)nn1.Cl (some centres unmarked)	14.3%
COc1ccc(CN2CCN(C(=O)Cn3nc(C(=O)O)c4ccccc4c3=O)CC2)cc1F	-37.4%
CCOC(=O)C1CCN(C(=O)c2cccc(S(=O)(=O)N3c4ccccc4CC3C)c2)CC1 (centres unmarked)	-35.7%
CCn1cnc2cc(NCc3ccc(C)cc3)ccc21	-40.4%
COc1ccccc1CCNC(=O)C1CCC(=O)N(Cc2ccccc2OC)C1 (centres unmarked)	-13.2%
CCOc1ccc(NC(=O)CSc2ccc(-c3cccnc3)nn2)cc1	-5.55%
CCOC(=O)N1CCN(C(=O)/C(=C/c2cccc3ccccc23)NC(=O)c2ccc(OC)c(OC)c2)CC1	-3.14%
Cc1sc2ncn(CC(=O)N3CCN(c4ccc(F)cc4)CC3)c(=O)c2c1S(=O)(=O)N1CCOCC1	-64.3%
COc1cccc(CN2CCN(C(=O)c3cc(-c4cccnc4)nc4ccc(C)cc34)CC2)c1	-12.7%
COc1ccc(OC)c(NC(=O)c2ccc(CN3CCc4ccccc4C3)cc2)c1	3.78%
O=C(C1CCC(=O)N(C2CCCCCC2)C1)N1CCN(c2ccccc2Cl)CC1 (centres unmarked)	-42.9%
CCOC(=O)c1sc(NC(=O)CSc2ncn(-c3ccccc3)n2)nc1C	7.23%
Cn1c(SCC(=O)c2cc(Cl)c(Cl)s2)nnc1-c1ccco1	-60.5%
Cc1nc2cc(C(=O)N3CCc4ccccc43)ccc2n1-c1ccc(F)c(F)c1	-69.7%
O=Cc1cccc(OC(=O)Nc2ccccc2)c1	6.95%
COc1ccc(F)cc1CN1CCN(C(=O)CCC(=O)Nc2nnc(C3CCCCC3)s2)CC1	-6.04%
COc1cccc(-c2nn(-c3ccccc3)cc2CN(C)C(C)c2ccncn2)c1 (centres unmarked)	-15.6%
